Read-outs that look alike come from different tables or passages of the source.
Experiments:
Parameters in all cases: species or system human, MV4-11 + K-562 + COLO205 + SK-N-BE2 + OVCAR-8
ERCC2 = settings: read-out: apparent Kd, n = 1
FER = settings: read-out: apparent Kd, compound concentrations: 100 nM and 1000 nM (sheet 'Samples'), n = 1
PRKAG1 = settings: read-out: apparent Kd, n = 1
PRKD2 = settings: read-out: apparent Kd, n = 1
PTK2B = settings: read-out: apparent Kd, compound concentrations: 100 nM and 1000 nM (sheet 'Samples'), n = 1
RPS6KA6 = settings: read-out: apparent Kd, compound concentrations: 100 nM and 1000 nM (sheet 'Samples'), n = 1
DYRK1A = settings: read-out: apparent Kd, compound concentrations: 100 nM and 1000 nM (sheet 'Samples'), n = 1
MYLK3 = settings: read-out: apparent Kd, n = 1
STK10 = settings: read-out: apparent Kd, n = 1
CDK7 = settings: read-out: apparent Kd, n = 1
PLK4 = settings: read-out: apparent Kd, n = 1
PRKCD = settings: read-out: apparent Kd, compound concentrations: 100 nM and 1000 nM (sheet 'Samples'), n = 1
PRKCQ = settings: read-out: apparent Kd, compound concentrations: 100 nM and 1000 nM (sheet 'Samples'), n = 1
CDKL5 = settings: read-out: apparent Kd, n = 1
LATS1 = settings: read-out: apparent Kd, n = 1
MARK4 = settings: read-out: apparent Kd; compound concentrations:100 nM and 1000 nM (sheet 'Samples'); n = 1
PRKAA1 = settings: read-out: apparent Kd; compound concentrations:100 nM and 1000 nM (sheet 'Samples'); n = 1
PRKD3 = settings: read-out: apparent Kd; compound concentrations:100 nM and 1000 nM (sheet 'Samples'); n = 1
PIP4K2C = settings: read-out: apparent Kd; compound concentrations: 100 nM and 1000 nM (sheet 'Samples'), CATDS: 1.6714878320236801E-2; n = 1
[1] = compound concentrations:100 nM and 1000 nM (sheet 'Samples')

## COc1ccc(Nc2nccc(NCCNC(=O)Nc3cc(C)ccc3C)n2)cc1 [GSK1379899A]
ERCC2; compound concentrations: 100 nM and 1000 nM (sheet 'Samples'), CATDS: 4.8239081355384503E-2
  potency estimated from few doses: 1270 nM
FER; CATDS: 5.8591090270846503E-2
  potency estimated from few doses: 821 nM
PRKAG1; compound concentrations: 100 nM and 1000 nM (sheet 'Samples'), CATDS: 5.18818459595803E-2
  potency estimated from few doses: 1070 nM
PRKD2; compound concentrations: 100 nM and 1000 nM (sheet 'Samples'), CATDS: 5.1330821571124501E-2
  potency estimated from few doses: 1100 nM
PTK2B; CATDS: 5.6831578265935698E-2
  potency estimated from few doses: 876 nM
RPS6KA6; CATDS: 5.53882917247734E-2
  potency estimated from few doses: 926 nM

## CNc1nccc(-c2ccc3c(N)n[nH]c3c2)n1 [GSK2206003A]
DYRK1A; CATDS: 5.2030559523690803E-2
  potency estimated from few doses: 1370 nM
MYLK3; compound concentrations: 100 nM and 1000 nM (sheet 'Samples'), CATDS: 6.3436586084605395E-2
  potency estimated from few doses: 601 nM
STK10; compound concentrations: 100 nM and 1000 nM (sheet 'Samples'), CATDS: 6.2859781396148603E-2
  potency estimated from few doses: 622 nM

## Cl.Cn1cc(C2=C(c3c4n(c5ccccc35)CCNC4)C(=O)NC2=O)c2ccccc21 [RO0318365-001]
CDK7; compound concentrations: 100 nM and 1000 nM (sheet 'Samples'), CATDS: 7.1923944144695898E-2
  potency estimated from few doses: 734 nM
ERCC2; compound concentrations: 100 nM and 1000 nM (sheet 'Samples'), CATDS: 7.4045119432564296E-2
  potency estimated from few doses: 696 nM
FER; CATDS: 6.02044843999179E-2
  potency estimated from few doses: 1060 nM
PLK4; compound concentrations: 100 nM and 1000 nM (sheet 'Samples'), CATDS: 5.91687426181325E-2
  potency estimated from few doses: 1100 nM
PRKCD; CATDS: 4.8671677826933601E-2
  potency estimated from few doses: 1810 nM
PRKCQ; CATDS: 7.9846572084882106E-2
  potency estimated from few doses: 607 nM
PTK2B; CATDS: 6.7595952047570504E-2
  potency estimated from few doses: 828 nM

## NS(=O)(=O)c1ccc(N/C=C2\C(=O)Nc3ccc4ncsc4c32)cc1 [GW297361X]
CDKL5; compound concentrations: 100 nM and 1000 nM (sheet 'Samples'), CATDS: 5.4362762723509199E-2
  potency estimated from few doses: 448 nM
MYLK3; compound concentrations: 100 nM and 1000 nM (sheet 'Samples'), CATDS: 0.13217199419509801
  potency estimated from few doses: 106 nM
PRKD2; compound concentrations: 100 nM and 1000 nM (sheet 'Samples'), CATDS: 2.8859084082920799E-2
  potency estimated from few doses: 2200 nM

## COc1cc[nH]c1/C=C1\C(=O)Nc2ccc(F)c(C#C[C@@H](O)[C@@H](N)[C@@H](C)O)c21 [RO0283120-000]
CDK7; [1]
  potency estimated from few doses: 445 nM
CDKL5; [1]
  potency estimated from few doses: 32.4 nM
ERCC2; [1]
  potency estimated from few doses: 785 nM
LATS1; [1]
  potency estimated from few doses: 125 nM
MARK4
  potency estimated from few doses: 703 nM
MYLK3; [1]
  potency estimated from few doses: 827 nM
PRKAA1
  potency estimated from few doses: 1040 nM
PRKAG1; [1]
  potency estimated from few doses: 821 nM
PRKD2; [1]
  potency estimated from few doses: 278 nM
PRKD3
  potency estimated from few doses: 236 nM

## COc1cc[nH]c1/C=C1\C(=O)Nc2ccc(F)c(I)c21 [RO0281567-000]
MYLK3; compound concentrations: 100 nM and 1000 nM (sheet 'Samples'), CATDS: 0.10963488486357401
  potency estimated from few doses: 1520 nM

## CN[C@H](C#Cc1c(F)ccc2c1/C(=C/c1[nH]ccc1OC)C(=O)N2)CO.Cl [RO0283049-001]
CDKL5; compound concentrations: 100 nM and 1000 nM (sheet 'Samples'), CATDS: 0.200980885548627
  potency estimated from few doses: 17.8 nM
LATS1; compound concentrations: 100 nM and 1000 nM (sheet 'Samples'), CATDS: 5.43155260129227E-2
  potency estimated from few doses: 134 nM
MYLK3; compound concentrations: 100 nM and 1000 nM (sheet 'Samples'), CATDS: 2.9648763968158898E-2
  potency estimated from few doses: 504 nM

## CNCC1CCn2c(c(C3=C(c4cn(C)c5ccccc45)C(=O)NC3=O)c3ccccc32)C1 (stereo not shown) [RO0318676-000]
CDK7; compound concentrations: 100 nM and 1000 nM (sheet 'Samples'), CATDS: 3.3814045459066702E-2
  potency estimated from few doses: 945 nM
ERCC2; compound concentrations: 100 nM and 1000 nM (sheet 'Samples'), CATDS: 3.3447385930038299E-2
  potency estimated from few doses: 976 nM
FER; CATDS: 3.4006049633961401E-2
  potency estimated from few doses: 929 nM
PRKAG1; compound concentrations: 100 nM and 1000 nM (sheet 'Samples'), CATDS: 3.0243229141785101E-2
  potency estimated from few doses: 1340 nM
PRKCD; CATDS: 0.12623439225341199
  potency estimated from few doses: 48.7 nM
PRKCQ; CATDS: 0.111424858077941
  potency estimated from few doses: 61.3 nM
PTK2B; CATDS: 3.5074234548869702E-2
  potency estimated from few doses: 849 nM
RPS6KA6; CATDS: 8.7281654841073406E-2
  potency estimated from few doses: 98.7 nM

## CC(C)N1CC(=O)N(C)c2cnc(Nc3cccc(S(=O)(=O)CCN4CCOCC4)c3)nc21 [BI00009348]
STK10; compound concentrations: 100 nM and 1000 nM (sheet 'Samples'), CATDS: 5.40109770146803E-2
  potency estimated from few doses: 1450 nM

## O=C1N=C(NCCc2ccccc2Cl)S/C1=C\c1ccc2ncccc2c1 [RO4498484-000]
CDKL5; compound concentrations: 100 nM and 1000 nM (sheet 'Samples'), CATDS: 6.1493092563951302E-2
  potency estimated from few doses: 1600 nM
DYRK1A; CATDS: 8.1161352179904903E-2
  potency estimated from few doses: 673 nM

## O=C(Nc1n[nH]c2nc(-c3ccccc3O)ccc12)C1CC1 [SB-711880]
CDKL5; [1]
  potency estimated from few doses: 1450 nM
LATS1; [1]
  potency estimated from few doses: 1030 nM
MARK4
  potency estimated from few doses: 1680 nM
MYLK3; [1]
  potency estimated from few doses: 219 nM
PLK4; [1]
  potency estimated from few doses: 867 nM
PRKD2; [1]
  potency estimated from few doses: 712 nM
PRKD3
  potency estimated from few doses: 570 nM
STK10; [1]
  potency estimated from few doses: 1200 nM

## COc1cc[nH]c1/C=C1\C(=O)Nc2ccc([N+](=O)[O-])c(N3CC[C@@H](O)C3)c21 [RO0504985-000]
CDKL5; compound concentrations: 100 nM and 1000 nM (sheet 'Samples'), CATDS: 0.118567124910979
  potency estimated from few doses: 46.7 nM

## O=C1N=C(NCCc2cccs2)S/C1=C\c1ccc2ncccc2c1 [RO4508348-000]
DYRK1A; CATDS: 0.139481417923777
  potency estimated from few doses: 734 nM

## Cl.Cl.NCC(NC(=O)c1cc(-c2ccnc3[nH]ccc23)cs1)c1ccccc1.NCC(NC(=O)c1cc(-c2ccnc3[nH]ccc23)cs1)c1ccccc1 (stereo not shown) [GSK1229959A]
CDK7; compound concentrations: 100 nM and 1000 nM (sheet 'Samples'), CATDS: 2.3944449367716902E-2
  potency estimated from few doses: 349 nM
CDKL5; compound concentrations: 100 nM and 1000 nM (sheet 'Samples'), CATDS: 5.0422739373742101E-2
  potency estimated from few doses: 33.2 nM
DYRK1A; CATDS: 1.8409243102770301E-2
  potency estimated from few doses: 1200 nM
ERCC2; compound concentrations: 100 nM and 1000 nM (sheet 'Samples'), CATDS: 2.07815599628208E-2
  potency estimated from few doses: 649 nM
MYLK3; compound concentrations: 100 nM and 1000 nM (sheet 'Samples'), CATDS: 2.3428006567825201E-2
  potency estimated from few doses: 382 nM
PIP4K2C
  potency estimated from few doses: 2230 nM
PRKAG1; compound concentrations: 100 nM and 1000 nM (sheet 'Samples'), CATDS: 1.9025331184012301E-2
  potency estimated from few doses: 1010 nM
PRKCD; CATDS: 2.3457230282112398E-2
  potency estimated from few doses: 380 nM
PRKCQ; CATDS: 1.8945184174552199E-2
  potency estimated from few doses: 1030 nM
PTK2B; CATDS: 1.9759894186564299E-2
  potency estimated from few doses: 828 nM

Reference: paper PMC11062922 (Nature Chemical Biology, 2023)
